Measurements from PubChem BioAssay.
Results filed as inconclusive are left out. For some assays here: Entries with a potency or affinity are not part of this list. The source made the active and inactive calls. Unless noted, the rule behind the calls is not given here.

Key:
[1] = system: Aerobactin synthetase IucA (Klebsiella pneumoniae); experiment: IucA aerobactin synthetase inhibitors, biochemical, Tocris library, absorbance (AID 1345561); conditions: purified IucA enzyme assay, absorbance (OD) read-out; stronger effect = lower value;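 tested at 8 µM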;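 note: 100% = enzyme without compound and 0% = no enzyme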
[2] = growth inhibition of DIPG glioma cells, dose response, cell-based, JHH-DIPG-1, MIPE4.0, CellTiter-Glo, qHTS (AID 1347062; cut-off not given, nearly all actives have AC50 up to about 27 µM;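 for AC50: cells exposed to compound for two days before readout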); conditions: JHH-DIPG-1 viability, CellTiter-Glo ATP luminescence
[3] = viability loss in pontine glioma line – cell-based, SU-DIPG-XXV, MIPE5.0, CellTiter-Glo, qHTS, dose response (AID 1347065; cut-off not given, nearly all actives have AC50 up to about 26 µM;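 note: cells exposed to compound for 48 hours before ATP readout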); conditions: CellTiter-Glo ATP luminescence
F380Y = experiment: modulators of BK channel variants, profiling panel, selectivity assay, cell-based, U2OS BacMam, thallium flux, beta subunits (AID 1259406;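 active = thallium flux through the channel raised or lowered by more than 3 SD from vehicle-only wells, actives on both sides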;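 note: initial slope of Thallos dye fluorescence rise after thallium is added; log ratio against the mean of 0.3% DMSO vehicle wells on the same plate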); conditions: at 30 µM
F380Y/beta2Delta = experiment: as above; conditions: at 30 µM
[4] = biological target: Calcium-activated potassium channel subunit alpha-1 (Homo sapiens) + Leucine-rich repeat-containing protein 26 (Homo sapiens) (UniProt Q12791+Q2I0M4); experiment: as above; conditions: F380Y/Slo1WT/gamma1, at 30 µM
Chain of Calcium-activated potassium channel subunit alpha-1 (Homo sapiens) + Leucine-rich repeat-containing protein 26 (Homo sapiens) (Q2I0M4 whole entry, looked up, one chain of several): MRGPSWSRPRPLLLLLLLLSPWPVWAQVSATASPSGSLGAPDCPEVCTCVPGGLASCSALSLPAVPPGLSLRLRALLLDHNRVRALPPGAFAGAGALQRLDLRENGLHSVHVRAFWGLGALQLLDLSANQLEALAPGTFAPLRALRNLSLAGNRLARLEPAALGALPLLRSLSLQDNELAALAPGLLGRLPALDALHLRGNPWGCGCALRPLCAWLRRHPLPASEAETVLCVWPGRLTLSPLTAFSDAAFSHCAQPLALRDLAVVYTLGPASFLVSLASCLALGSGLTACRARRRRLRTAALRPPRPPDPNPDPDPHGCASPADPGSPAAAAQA

R275C = experiment: as above; conditions: at 30 µM
R275C/beta1 = experiment: as above; conditions: at 30 µM
R275C/beta2Delta = experiment: as above; conditions: at 30 µM
[5] = polyglutamine-triggered caspase-3 activation inhibitors, cell-based (AID 1583); conditions: polyglutamine-induced caspase-3 activation, cell assay; stronger effect = higher value;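 tested at 10 µM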
[6] = suppressors of polyQ aggregation in yeast, 75Q-TubU reporter (AID 1593); conditions: Yeast 75Q polyglutamine aggregation reporter
[7] = rescue of polyQ-huntingtin neuronal dysfunction in worms, whole organism, C. elegans mechanosensory neurons, N-terminal huntingtin (AID 1599); conditions: touch response, stronger effect = higher value
[8] = inhibitors of mitochondrial cytochrome c release, biochemical, purified mitochondria (AID 1603); conditions: stronger effect = lower value;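 note: mouse liver mitochondria challenged with calcium chloride; signal normalized to the plate average as 100%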
[9] = inhibitors of polyQ protein aggregation (AID 1604); conditions: polyglutamine-induced protein aggregation inhibition assay; stronger effect = higher value; tested at 2.5 µM
[10] = enhancers of glutamate uptake in motor neurons, MN-1 cell line (AID 1612); conditions: MN-1 motor neuron cells, stronger effect = higher value;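 note: tested at 1 µM final; 0% = mean of DMSO vehicle wells on each plate; positive means more glutamate uptake than control and negative means less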
[11] = suppressors of polyglutamine aggregation in yeast, 75Q-TubH (AID 1616); conditions: S. cerevisiae 75Q-TubH polyglutamine aggregation suppression; stronger effect = higher value
[12] = system: Hepatitis C virus NS3 helicase; experiment: HCV NS3 helicase inhibitors, primary screen, biochemical, fluorescence polarization, LOPAC1280 library (AID 687035; in the data active = inhibition above about 37%); conditions: Purified HCV NS3 helicase, Cy5-dT15 ssDNA binding fluorescence polarization; stronger effect = higher value; concentration not given here
[13] = Cy5 fluorescence quenching or enhancement artefacts, artefact control for HCV NS3 helicase inhibitor project, biochemical, LOPAC1280 (AID 687037); conditions: Cy5-DNA-NS3h complex fluorescence interference counterscreen
[14] = phospholipid biosynthesis inhibitors in animal cells, primary screen, cell-based, LOPAC library, screen 4 (AID 1347384); conditions: phospholipid biosynthesis inhibition screen, at 10 µM
[15] = circadian clock period modulators, cell-based, LOPAC library, luminescence reporter (AID 2774); conditions: circadian reporter cells, at 7 µM, actives lie on both sides;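 note: values are relative to mean of DMSO wells on each plate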

SMILES: NP(N)(=O)NC(=O)c1ccc(F)cc1
- remaining activity [1]: 91.8% (inactive)

SMILES: C#CCN(C)[C@H](C)Cc1ccccc1
- outcome [2]: inactive
- outcome [3]: inactive
- log fold change Tl+ flux (F380Y): 0.00891 (inactive)
- log fold change Tl+ flux (F380Y/beta2Delta): -0.0258 (inactive)
- log fold change Tl+ flux [4]: 0.000386 (inactive)
- log fold change Tl+ flux (R275C): -0.00358 (inactive)
- log fold change Tl+ flux (R275C/beta1): 0.0188 (inactive)
- log fold change Tl+ flux (R275C/beta2Delta): -0.0448 (inactive)

SMILES: CN1C(=O)COc2c(C(=O)NC3CN4CCC3CC4)cc(Cl)cc21 (stereo not given)
- outcome [2]: inactive
- outcome [3]: inactive
- log fold change Tl+ flux (F380Y): 0.054 (inactive)
- log fold change Tl+ flux (F380Y/beta2Delta): 0.0242 (inactive)
- log fold change Tl+ flux [4]: 0.0336 (inactive)
- log fold change Tl+ flux (R275C): -0.0315 (inactive)
- log fold change Tl+ flux (R275C/beta1): 0.0279 (inactive)
- log fold change Tl+ flux (R275C/beta2Delta): -0.00752 (inactive)

SMILES: Oc1cccc2cccnc12
- inhibition [5]: -67%
- score [6]: 0.03
- rescue above control [7]: 8.29
- cytochrome c release ratio [8]: 0.94
- inhibition of aggregation [9]: 83.3%
- glutamate uptake change [10]: 53.7%
- aggregation suppression score [11]: 0.00802

SMILES: CCCC(C)C1(CC)C(=O)N=C(S)NC1=O (stereo not given)
- inhibition [5]: 15.2%
- score [6]: 1.17
- rescue above control [7]: -8.64
- cytochrome c release ratio [8]: 1.02
- inhibition of aggregation [9]: 30.6%
- glutamate uptake change [10]: 15.5%
- aggregation suppression score [11]: 0.929

SMILES: Cc1cccc(C)c1NC(=O)CN1CCCC1=O
- inhibition [12]: -5% (inactive)
- fluorescence ratio (interference) [13]: 1 (inactive)
- outcome [2]: inactive
- outcome [3]: inactive
- outcome [14]: inactive

SMILES: NCC1(CC(=O)O)CCCCC1
- period change [15]: -0.07 h (inactive)
- inhibition [12]: -6% (inactive)
- fluorescence ratio (interference) [13]: 1 (inactive)
- outcome [2]: inactive
- outcome [3]: inactive
- outcome [14]: inactive

SMILES: COc1ccc(C(=O)c2c(C)n(CCN3CCOCC3)c3ccccc23)cc1
- outcome [2]: inactive

SMILES: CC(C)(C)OC(=O)c1ncn2c1[C@@H]1CCCN1C(=O)c1c(Br)cccc1-2
- remaining activity [1]: 103% (inactive)

SMILES: CCCCC/C=C\C/C=C\C/C=C\C/C=C\CCCC(=O)NCC(=O)O
- period change [15]: 0.15 h (inactive)
- inhibition [12]: -1% (inactive)
- fluorescence ratio (interference) [13]: 1 (inactive)

SMILES: N#CC(C#N)=Cc1ccc(O)c(O)c1
- period change [15]: -0.18 h (inactive)
- inhibition [12]: 0% (inactive)
- fluorescence ratio (interference) [13]: 1 (inactive)
- remaining activity [1]: 122% (inactive)
- outcome [14]: inactive

SMILES: CC(C)NCC(O)c1ccc(N)c(C#N)c1 (stereo not given)
- remaining activity [1]: 122% (inactive)

SMILES: Clc1cccc(SC2CCNCC2)n1
- remaining activity [1]: 108% (inactive)

SMILES: C[C@]12CC[C@H](O)CC1=CC[C@@H]1[C@@H]2CC[C@]2(C)C(=O)CC[C@@H]12
- period change [15]: -0.175 h (inactive)
- outcome [2]: inactive
- outcome [3]: inactive

SMILES: Cn1c(CCCC(=O)O)nc2cc(N(CCCl)CCCl)ccc21
- inhibition [12]: -4% (inactive)
- fluorescence ratio (interference) [13]: 1 (inactive)
- outcome [3]: inactive
- outcome [14]: inactive

SMILES: O=C(O)c1ccc2[nH]cc(CCCCN3CC=C(c4ccccc4)CC3)c2c1
- remaining activity [1]: 115% (inactive)

SMILES: Cc1ncsc1CCCl
- inhibition [12]: -2% (inactive)
- fluorescence ratio (interference) [13]: 1 (inactive)
- remaining activity [1]: 110% (inactive)
- outcome [14]: inactive

SMILES: Cc1ccc(S(=O)(=O)N[C@@H](CCCCN)C(=O)CCl)cc1
- period change [15]: 0 h (inactive)
- inhibition [12]: -3% (inactive)
- fluorescence ratio (interference) [13]: 1 (inactive)
- outcome [14]: inactive

SMILES: C=CCN1C[C@H](C)N([C@H](c2ccc(C(=O)N(CC)CC)cc2)c2cccc(OC)c2)C[C@H]1C
- remaining activity [1]: 118% (inactive)

SMILES: Fc1ccc(C(OCCN2CCN(CCCc3ccccc3)CC2)c2ccc(F)cc2)cc1
- period change [15]: -0.11 h (inactive)
- inhibition [12]: -2% (inactive)
- fluorescence ratio (interference) [13]: 1 (inactive)
- remaining activity [1]: 118% (inactive)
- AC50 [2]: 14.8 µM (active)
- AC50 [3]: 8.33 µM (active)
- outcome [14]: inactive

SMILES: CC[N+](CC)(CC)CC
- period change [15]: 0.115 h (inactive)
- inhibition [12]: 14% (inactive)
- fluorescence ratio (interference) [13]: 1 (inactive)

SMILES: CCCC[N+]1(C)[C@@H]2CC(OC(=O)[C@H](CO)c3ccccc3)C[C@H]1[C@@H]1O[C@@H]12 (stereo not given in full)
- outcome [2]: inactive
- outcome [3]: inactive

SMILES: c1ccc(C2CC2)c(OCC2=NCCN2)c1
- period change [15]: -0.34 h (inactive)
- inhibition [12]: -4% (inactive)
- fluorescence ratio (interference) [13]: 1 (inactive)
- remaining activity [1]: 102% (inactive)
- outcome [14]: inactive

SMILES: CC(=O)[C@H]1CC[C@H]2[C@@H]3CC[C@H]4C[C@H](O)CC[C@]4(C)[C@H]3C(=O)C[C@]12C
- period change [15]: -0.1 h (inactive)
- inhibition [12]: -1% (inactive)
- fluorescence ratio (interference) [13]: 1 (inactive)
- outcome [14]: inactive

SMILES: CCCN1CCC[C@@H]2Cc3nc(N)ncc3C[C@H]21
- period change [15]: -0.24 h (inactive)
- inhibition [12]: -1% (inactive)
- fluorescence ratio (interference) [13]: 1 (inactive)
- outcome [14]: inactive

SMILES: CCCCc1ccc(C(=O)O)nc1
- period change [15]: -0.03 h (inactive)
- inhibition [12]: -3% (inactive)
- fluorescence ratio (interference) [13]: 1.1 (inactive)
- outcome [14]: inactive

SMILES: FC(F)(F)c1cccc(C2=CCN(CCc3ccc4ccccc4c3)CC2)c1
- remaining activity [1]: 94.1% (inactive)

SMILES: Cc1nnc2n1-c1sc(CCC(=O)N3CCOCC3)cc1C(c1ccccc1Cl)=NC2
- remaining activity [1]: 108% (inactive)

SMILES: C#C[C@]1(O)C=C[C@H]2[C@@H]3CCC4=CC(=O)CC[C@@H]4[C@H]3CC[C@@]21CC
- outcome [2]: inactive
- outcome [3]: inactive

SMILES: COC[C@@H](NC(C)=O)C(=O)NCc1ccccc1
- outcome [2]: inactive
- outcome [3]: inactive

SMILES: O=C1NCN(c2ccccc2)C12CCN(CC1COc3ccccc3O1)CC2 (stereo not given)
- period change [15]: 0.005 h (inactive)
- inhibition [12]: -6% (inactive)
- fluorescence ratio (interference) [13]: 0.9 (inactive)
- remaining activity [1]: 104% (inactive)
